The text below walks through data of PubChem BioAssay.

A short description of experiment [1]: stimulators of nuclear beta-catenin in C2C12, primary screen, imaging, WNT3A-conditioned medium, mouse C2C12, NPC library (AID 1117326). Conditions: stronger effect = higher value.
Experiment [2] is described as follows: stimulators of insulin release from INS-1E, primary screen, cell-based, 5 mM glucose, NPC library (AID 1117329;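 active means compound raises insulin release from rat beta cells at 5 mM glucose, no numeric limit stated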). Conditions: rat INS-1E insulin secretion, at 10 µM, stronger effect = higher value.
Experiment [3] is described as follows: glucagon-like peptide 1 release enhancers, primary assay, NCI-H716 cell line, NPC library (AID 1117341;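 active means compound raises GLP1 secretion from the human gut endocrine cells, with no numeric limit stated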). Conditions: NCI-H716 cells, at 10 µM, stronger effect = higher value.
Experiment [4] is described as follows: growth inhibition of GSK3B-pretreated HCT116 cells – cell-based, CellTiter-Glo, 0.2 to 20 µM (AID 1117336;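 active means compounds lowering colon cancer cell viability after pretreatment blocking the GSK3B kinase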). Particulars: HCT116 viability after GSK3B inhibitor, at 20 µM, stronger effect = higher value. (In general: Cellular ATP, detected with luciferase, serves as a proxy for viable cell number.)
Experiment [5] can be described thus: inhibition of endothelial tube formation, primary screen, imaging, VEGF stimulated, CD31 staining, tube area, NPC library (AID 1117340;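 active means compound that reduces growth-factor-driven endothelial tube area in a mixed cell culture, no cutoff stated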). Particulars: VEGF-stimulated ADSC/ECFC co-culture, at 10 µM, stronger effect = higher value.
The nature of experiment [6]: HCT116 colon cancer cell growth inhibition, primary screen, CellTiter-Glo luminescence, NPC library (AID 1117342;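 active means compounds that lower survival of HCT116 colon cancer cells in the luminescence readout, no numeric limit stated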). Conditions: at 20 µM (top of the series).
Experiment [7] in a line: CellTiter-Glo luminescent readout of SW480 viability loss, NPC library primary (AID 1117343;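 active means compounds that lower viability of the colon cancer cells in the luminescence readout, with no numeric limit stated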). Conditions: CellTiter-Glo luminescence; at 20 µM (top of the series) unless noted.
The nature of experiment [8]: decreased DLD-1 cellular survival, CellTiter-Glo luminescent readout, NPC compound collection, primary HTS (AID 1117346;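 active means compounds that lower survival of DLD-1 colon cancer cells in the luminescence readout, no cutoff given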). Particulars: DLD-1 viability, CellTiter-Glo luminescence; at 20 µM (top of the series).
For experiment [9], the target named is NAD(+) hydrolase SARM1 (Homo sapiens) (UniProt Q6SZW1). Briefly: SARM1 TIR NADase inhibitors, cell lysate, NAD-Glo luminescence (AID 1508614;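 active means compound whose remaining NAD level is above about 45 nM, limit read from the data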). Particulars: SAM-TIR HEK293T lysate NADase, at 1 µM, stronger effect = higher value.
Experiment [10] addresses Mitogen-activated protein kinase 7 (Homo sapiens) (UniProt Q13164). Briefly: ERK5 transactivation activators in reporter cells, primary screen, cell-based, HTS (AID 1508626;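 active means luciferase signal above three times the same-plate solvent-only control wells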;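 further: luciferase driven by Gal4-ERK5 fusion binding five Gal4 sites before minimal TATA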). Conditions: HeLa Gal4-ERK5 transactivation, 18 h, at 5 µM, stronger effect = higher value.
Experiment [11] in a line: sensitizers of A549 cells to miR-34 induction, primary screen, imaging, A549 dox-inducible miR-34, nuclei and caspase counts (AID 1347080;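 active means compounds whose cell count with miR-34 switched on is under 0.7 times the count with it off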). Conditions: A549 miR-34 inducible, Hoechst nuclei count, 48 h.
Experiment [12] can be described thus: survival rescue of mitochondrial mutant cells in low glucose, primary screen, MELAS cybrids, Rieske KO mouse fibroblasts, CellTiter-Glo (AID 1508586;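 active means mean z-score across replicates of 1.96 or higher in either the MELAS or the Rieske mutant cell line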;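 further: z relative to plate mean and SD of compound and empty wells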).
The nature of experiment [13]: viability rescue of complex I mutant cybrids, primary screen, cell-based, galactose medium, ATP luminescence (AID 1645843;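 active means z-score of at least 1.8 in each of two replicates, scored against plate mean and spread of sample wells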;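 further: positive z means more ATP and so rescue of galactose-driven cybrid death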). Particulars: complex I mutant cybrid cells, 72 h, stronger effect = higher value.
Setting [14] is: stronger effect = lower value, cell number ratio, induced over uninduced.
The mark [15] stands for this setting: measured here: relative caspase fold change +Dox/-Dox.
Where [16] appears, read: measured here: total cells with miR-34 induction, stronger effect = lower value.
Where [17] appears, read: measured here: total cells without miR-34 induction.
Where [18] appears, read: MELAS cybrid survival, CellTiter-Glo 48 h, stronger effect = higher value.
Setting [19] is: Rieske KO mouse fibroblast survival, CellTiter-Glo 72 h.

Values joined by “and” are separate entries in the source; they are usually repeats but may differ in a detail not shown here. Equal values may be shown once. Active and inactive are the calls of the source. Unless noted, no stated cut-off is given here; in the data, active means nuclear beta-catenin stimulation mostly above about 4.2% (no sharp cut-off); inactive means mostly below about 10%.

Sequence of Mitogen-activated protein kinase 7 (Homo sapiens) (Q13164 whole entry, looked up, the tested form may be a part): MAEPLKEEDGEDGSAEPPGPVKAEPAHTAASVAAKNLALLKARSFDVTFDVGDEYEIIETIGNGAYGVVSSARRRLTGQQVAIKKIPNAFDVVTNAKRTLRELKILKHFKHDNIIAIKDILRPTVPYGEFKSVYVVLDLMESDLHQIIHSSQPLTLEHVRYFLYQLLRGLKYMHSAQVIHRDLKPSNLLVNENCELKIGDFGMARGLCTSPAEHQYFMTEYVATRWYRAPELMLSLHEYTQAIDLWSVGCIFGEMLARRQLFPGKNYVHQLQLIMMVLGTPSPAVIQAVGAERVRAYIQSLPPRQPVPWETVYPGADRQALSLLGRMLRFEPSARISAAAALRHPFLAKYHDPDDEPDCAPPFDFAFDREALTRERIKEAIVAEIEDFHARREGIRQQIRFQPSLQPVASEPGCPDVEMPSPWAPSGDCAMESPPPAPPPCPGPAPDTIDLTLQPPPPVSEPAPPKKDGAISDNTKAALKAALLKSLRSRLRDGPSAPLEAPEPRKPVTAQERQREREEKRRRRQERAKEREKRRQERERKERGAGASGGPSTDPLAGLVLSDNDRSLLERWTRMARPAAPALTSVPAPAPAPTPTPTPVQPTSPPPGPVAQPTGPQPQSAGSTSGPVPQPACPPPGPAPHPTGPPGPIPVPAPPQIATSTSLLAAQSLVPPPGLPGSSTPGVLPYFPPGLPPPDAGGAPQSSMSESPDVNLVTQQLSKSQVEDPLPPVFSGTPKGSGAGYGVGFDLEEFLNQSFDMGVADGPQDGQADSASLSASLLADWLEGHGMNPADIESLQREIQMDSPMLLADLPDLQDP
Sequence of NAD(+) hydrolase SARM1 (Homo sapiens) (Q6SZW1 whole entry, looked up, the tested form may be a part): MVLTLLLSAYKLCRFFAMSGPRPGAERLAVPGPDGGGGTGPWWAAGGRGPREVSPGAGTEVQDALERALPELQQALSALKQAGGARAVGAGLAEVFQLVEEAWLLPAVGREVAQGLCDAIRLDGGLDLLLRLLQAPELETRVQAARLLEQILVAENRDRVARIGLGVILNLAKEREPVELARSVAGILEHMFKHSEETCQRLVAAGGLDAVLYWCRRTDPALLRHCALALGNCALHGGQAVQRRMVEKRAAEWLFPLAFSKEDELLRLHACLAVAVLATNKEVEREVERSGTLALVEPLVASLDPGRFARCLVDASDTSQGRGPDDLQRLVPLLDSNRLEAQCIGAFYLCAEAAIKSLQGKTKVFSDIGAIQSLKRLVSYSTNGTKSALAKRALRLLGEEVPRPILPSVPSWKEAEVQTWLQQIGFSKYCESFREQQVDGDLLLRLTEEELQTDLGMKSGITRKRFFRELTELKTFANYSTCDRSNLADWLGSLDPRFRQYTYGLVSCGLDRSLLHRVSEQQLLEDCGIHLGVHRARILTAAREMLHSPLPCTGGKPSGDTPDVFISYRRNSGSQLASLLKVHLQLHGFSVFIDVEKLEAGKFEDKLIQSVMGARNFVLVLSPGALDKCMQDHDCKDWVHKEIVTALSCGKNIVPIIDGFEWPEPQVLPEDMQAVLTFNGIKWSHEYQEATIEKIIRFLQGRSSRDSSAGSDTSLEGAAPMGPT

In the case of `CCC1Nc2cc(Cl)c(S(N)(=O)=O)cc2S(=O)(=O)N1` (centres undefined), the nuclear beta-catenin stimulation was -0.1% (inactive) in experiment [1] (at 10 µM) and -1.8% in [1] (stimulation, at 2 µM). Moreover, the insulin secretion stimulation in experiment [2] is 0.25% (inactive). Further, the GLP1 secretion stimulation in experiment [3] is 2% (inactive).

For the compound `CCOC(=O)c1ccccc1O`, the nuclear beta-catenin stimulation in experiment [1] (at 10 µM) was 1.4% (inactive); in [1] (stimulation, at 2 µM), 8.4%. Further, in [4], the viability decrease is 4.2% (inactive). The tube area decrease in experiment [5] is -12.2% (inactive). Also, the inhibition of viability in experiment [6] is 3.3% (inactive). Also, the viability decrease (inhibition) in [7] was -4.5% (inactive); in experiment [8] it was -2.7% (inactive).

In the case of `C=CCCCCCCCCC(=O)OC`, the nuclear beta-catenin stimulation in [1] (at 10 µM) was 2.7% (inactive); in [1] (stimulation, at 2 µM) it was 2%. Further, the insulin secretion stimulation in [2] is 2.85% (inactive). In experiment [3], the GLP1 secretion stimulation was 1.2% (inactive).

In the case of `CC(C)(CO)[C@@H](O)C(=O)NCCC(=O)NCCSSCCNC(=O)CCNC(=O)[C@H](O)C(C)(C)CO`, the nuclear beta-catenin stimulation in experiment [1] (at 10 µM) is 0% (inactive); in [1] (stimulation, at 2 µM), -1.3%. Also, the insulin secretion stimulation in [2] was 0.15% (inactive). Besides, the GLP1 secretion stimulation in [3] was 2% (inactive). In addition, the remaining NAD in experiment [9] was 10 nM (inactive). The luciferase signal in [10] is 160 AU (active).

Consider `NC(=O)C1(N2CCCCC2)CCN(CCCN2c3ccccc3CCc3ccc(Cl)cc32)CC1`, for which the nuclear beta-catenin stimulation in experiment [1] (at 10 µM) is 1.5% (inactive); in [1] (stimulation, at 2 µM) it was 12.3%. Besides, the viability decrease in experiment [4] is 99.5% (active). Moreover, in experiment [5], the tube area decrease is 109% (active). Further, the inhibition of viability in experiment [6] was 99.4% (active). Also, the viability decrease (inhibition) in experiment [7] and in experiment [8] was 102% (active) in each case.

Take `CCCCC[C@@H](O)CC[C@H]1[C@@H]2Cc3cccc(OCC(=O)O)c3C[C@@H]2C[C@@H]1O`: the nuclear beta-catenin stimulation is -0.3% (inactive) in [1] (at 10 µM) and 0.2% in experiment [1] (stimulation, at 2 µM). In [2], the insulin secretion stimulation is -0.45% (inactive). Besides, in experiment [3], the GLP1 secretion stimulation was 8.8% (inactive).

Consider `NC1=NCC2c3ccccc3Cc3ccccc3N12` (centres undefined), for which the nuclear beta-catenin stimulation was -0.3% (inactive) in [1] (at 10 µM) and -1% in experiment [1] (stimulation, at 2 µM). In experiment [2], the insulin secretion stimulation was 12.5% (inactive). Also, the GLP1 secretion stimulation in experiment [3] was 4.4% (inactive). In addition, the fold change in experiment [11] (setting [14]) was 0.943 (inactive) and 0.763 (inactive); in [11] (setting [15]) it was 0.904 and 1. Further, the cell count in experiment [11] (setting [16]) is 9270 and 7910; in experiment [11] (setting [17]) it was 9840 and 10400. Besides, the z-score in [12] (setting [18]) is -0.3 (inactive); in [12] (setting [19]) it was -0.211; in experiment [13], -0.265 (inactive).

Take `COc1ccc2c(c1)c1c3n2CCN(C)C3=NCC1`: the nuclear beta-catenin stimulation in experiment [1] (at 10 µM) was 1.3% (inactive); in [1] (stimulation, at 2 µM) it was 0.5%. Moreover, the insulin secretion stimulation in [2] is 1.05% (inactive). Moreover, in [3], the GLP1 secretion stimulation is 6.4% (inactive).

For the compound `C[S+](CC[C@H](N)C(=O)O)C[C@H]1O[C@@H](n2cnc3c(N)ncnc32)[C@H](O)[C@H]1O` (some centres undefined), the nuclear beta-catenin stimulation is 0.8% (inactive) in experiment [1] (at 10 µM) and 1.9% in experiment [1] (stimulation, at 2 µM). Besides, in experiment [2], the insulin secretion stimulation is 1.55% (inactive). In addition, in [3], the GLP1 secretion stimulation is -0.4% (inactive).

As for `CN1CCN(c2cc3c(nn2)Oc2ccccc2N3C)CC1`, the nuclear beta-catenin stimulation in experiment [1] (at 10 µM) was 0.9% (inactive); in [1] (stimulation, at 2 µM) it was 0.3%. For the same compound, the insulin secretion stimulation in experiment [2] is -1.15% (inactive). The GLP1 secretion stimulation in [3] was 5.9% (inactive).

For `CC1CCC(C(C)C)C(OC(=O)c2ccccc2O)C1` (centres undefined), the nuclear beta-catenin stimulation was -1.1% (inactive) in experiment [1] (at 10 µM) and -2.6% in [1] (stimulation, at 2 µM). In addition, the insulin secretion stimulation in experiment [2] was -1% (inactive). Besides, the GLP1 secretion stimulation in experiment [3] is -8.7% (inactive).

Consider `CCCCCCOC(=O)c1cccnc1`, for which the nuclear beta-catenin stimulation in [1] (at 10 µM) is 5.7% (inactive); in experiment [1] (stimulation, at 2 µM), 1.5%. In addition, the insulin secretion stimulation in experiment [2] is -1.25% (inactive). Besides, the GLP1 secretion stimulation in experiment [3] was -0.9% (inactive).

In the case of `CNS(=O)(=O)CCc1ccc2[nH]cc(C3CCN(C)CC3)c2c1`, the nuclear beta-catenin stimulation is 0.7% (inactive) in experiment [1] (at 10 µM) and 0.4% in [1] (stimulation, at 2 µM). Moreover, in experiment [2], the insulin secretion stimulation was 0.5% (inactive). The GLP1 secretion stimulation in experiment [3] is -4.5% (inactive). The fold change in [11] (setting [14]) was 1.03 (inactive) and 0.889 (inactive); in [11] (setting [15]) it was 0.856 and 0.863. Moreover, the cell count in [11] (setting [16]) was 10300 and 7800; in experiment [11] (setting [17]), 9960 and 8780. Besides, the results for the z-score in [12] (setting [18]), in experiment [12] (setting [19]) and in [13] were -0.419 (inactive), 0.51 and -0.035 (inactive), respectively.
